Assay outcomes (PubChem)
An excerpt weighted towards active compounds, which were near 1.5% of everything screened.
RAD54 branch: inhibitors of human RAD54 branch migration, primary screen, biochemical, fluorescence, single point; DNA repair and recombination protein RAD54-like (Homo sapiens), Q92698; RAD54 Holliday junction branch migration, FAM/BHQ fluorescence; inhibition, % at 10.4 µM; hit rate 0.14% among 360,000;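 active = mean normalized replicate activity at least 40 and at least half of replicates scoring 40 or more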;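 note: 0% = median of neutral control wells and 100% = median of positive control wells; inhibitors cause a drop in the FAM fluorescence signal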
RAD52 inh: RAD52 DNA annealing inhibitors, primary screen, biochemical, FRET, single point, set 2; DNA repair protein RAD52 homolog (Homo sapiens), P43351; recombinant RAD52 DNA annealing, FRET fluorescence; inhibition, % at 18.7 µM; hit rate 0.46% among 360,000; AID 651710, 2012;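 active = every replicate showing at least 50% inhibition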
N-glyco inh: increase of ERlucT glycosylation luciferase signal, primary screen, N-linked glycosylation inhibitor project, D54 ERlucT cells, luminescence, set 2. D54 ERlucT glycosylation luciferase reporter, 24 h; percent of 100 nM tunicamycin response. reporter increase, % at 12.5 µM. hit rate 0.23% among 360,000. AID 588692, 2011;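 active = mean luciferase reporter signal, scaled so untreated is 0 and the glycosylation-blocking control 100, at or above a set limit in every replicate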;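 note: luciferase carries N-glycosylation sites so blocking glycosylation raises the light; 0% = median of neutral control wells and 100% = median of 100 nM tunicamycin wells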
FID counter: compounds displacing fluorescent DNA intercalator, primary screen, artefact control for HCV NS3 helicase inhibitor project, biochemical, FID fluorescence; inhibition, % at 7.9 µM; DNA fluorescent intercalator displacement; hit rate 0.17% among 290,000; in the data active = inhibition above about 37%;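 note: 0% = vehicle and 100% = reference compound; higher means more ethidium bromide displaced from hairpin DNA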
miR-122 sensor: miR-122 Renilla sensor signal increase in Huh7, primary screen, miR-122 inhibitor project, cell-based, single point, plate reader | hit rate 0.3% among 340,000 | activation (reporter increase), % at 12.5 µM | Huh7 miR-122 Renilla luciferase sensor, 48 h; neutral wells = 0, positive control = 100;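 active = mean replicate activation score at least 90 and every replicate individually at or above 90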;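 note: higher luciferase means less miR-122 activity so hits act as miR-122 inhibitors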
NRP1-CendR mod: modulators of CendR peptide binding to NRP-1, primary screen, biochemical, fluorescence polarization, uHTS; Neuropilin-1 (Homo sapiens), O14786; FAM-RPARPAR peptide binding to NRP-1; inhibition, % at 25 µM; hit rate 0.85% among 360,000;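 active = inhibition or corrected inhibition above about 18%, plus a signal ratio from 0.5 to 1.5, limit read from the data, passing the limit was not always enough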
Target sequence (O14786 whole entry, looked up): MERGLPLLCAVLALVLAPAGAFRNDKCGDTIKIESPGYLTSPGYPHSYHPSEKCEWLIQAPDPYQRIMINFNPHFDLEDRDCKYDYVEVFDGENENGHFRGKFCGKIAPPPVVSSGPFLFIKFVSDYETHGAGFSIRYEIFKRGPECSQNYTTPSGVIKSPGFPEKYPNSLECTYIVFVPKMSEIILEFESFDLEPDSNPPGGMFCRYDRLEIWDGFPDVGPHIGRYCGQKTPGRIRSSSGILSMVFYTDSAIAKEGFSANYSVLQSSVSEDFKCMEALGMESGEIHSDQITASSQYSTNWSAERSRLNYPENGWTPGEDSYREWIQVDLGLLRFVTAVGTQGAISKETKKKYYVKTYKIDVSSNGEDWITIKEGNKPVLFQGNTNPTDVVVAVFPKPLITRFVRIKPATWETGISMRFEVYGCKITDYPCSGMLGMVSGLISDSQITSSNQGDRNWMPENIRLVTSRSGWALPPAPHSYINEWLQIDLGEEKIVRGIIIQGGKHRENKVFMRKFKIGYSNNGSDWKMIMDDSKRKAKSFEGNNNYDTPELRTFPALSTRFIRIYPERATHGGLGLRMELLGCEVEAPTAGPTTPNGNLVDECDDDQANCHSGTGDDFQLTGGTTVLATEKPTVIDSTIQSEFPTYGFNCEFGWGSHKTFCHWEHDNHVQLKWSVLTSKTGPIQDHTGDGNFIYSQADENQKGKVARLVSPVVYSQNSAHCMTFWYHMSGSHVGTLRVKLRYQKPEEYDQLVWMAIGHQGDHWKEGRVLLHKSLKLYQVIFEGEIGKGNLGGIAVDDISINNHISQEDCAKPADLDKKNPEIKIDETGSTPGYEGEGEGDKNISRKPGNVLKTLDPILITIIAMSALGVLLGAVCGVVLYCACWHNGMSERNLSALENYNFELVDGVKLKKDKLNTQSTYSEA
An asterisk follows results filed as active; nt = not tested or not shown; [ ] = another dose, or the depositor's remark.

SMILES	RAD54 branch	RAD52 inh	N-glyco inh	FID counter	miR-122 sensor	NRP1-CendR mod
C[C@@H]1CN([C@@H](C)CO)C(=O)Cc2cc(N(C)C)ccc2O[C@@H]1CN(C)Cc1ccc(C(=O)Nc2ccccc2N)cc1	0	8	nt	nt	138*[16.7 µM]	nt
O=S(=O)(c1ccccc1)N1CCCCN2[C@H](C1)[C@H](c1ccc(-c3ccccc3F)cc1)[C@@H]2CO	6	-3	nt	nt	2[16.7 µM]	nt
COC(=O)C1N[C@@H]([C@@H](NC(=O)COc2ccccc2)C(=O)NCc2ccccc2)SC1(C)C (some centres not stated)	3	-24	3	nt	-6	32*
C[C@@H]1CN([C@H](C)CO)C(=O)c2cc(NC(=O)Nc3cccc4ccccc34)ccc2O[C@H]1CN(C)S(=O)(=O)c1cn(C)cn1	nt	-6	nt	nt	nt	nt
C[C@H](CO)N1C[C@H](C)[C@H](CN(C)S(=O)(=O)c2ccc(F)cc2)Oc2ccc(NC(=O)c3ccncc3)cc2CC1=O	-7	-9	nt	nt	-8[16.7 µM]	nt
O=C(C[C@H]1CC[C@@H](NC(=O)c2ccccn2)[C@@H](CO)O1)NCc1cccc(F)c1	4	11	nt	nt	nt	nt
COc1ccc(-c2cc3ccccc3oc2=O)cc1NC(=S)NC(=O)c1ccc2c(c1)OCCO2	16	nt	70*	6	-6	-11
Cc1nc(-c2ccccc2)sc1-c1nc(-c2ccncc2)ncc1S(=O)(=O)c1ccccc1	-1	nt	57*	0	6	-2
O=C(Nc1ccc2oc(-c3cccnc3)nc2c1)c1ccc([N+](=O)[O-])o1	nt	-15	35*	0	nt	-4
C=CCOc1c2ccc(C(=O)NCc3ccc(OC)cc3)cc2nn1C	6	-15	2	-2	-4	-7
COCCCNC(=O)CNC(=O)c1nn(-c2ccc(OC)cc2OC)c(=O)c2ccccc12	nt	3	0	-8	nt	-11
CCCC#Cc1ccc([C@H]2[C@H](CO)N3C(=O)CN(C(=O)c4cccnc4)C[C@@H]23)cc1	nt	3	nt	nt	nt	nt
CCC(=O)N1[C@@H]2c3cccc(=O)n3C[C@@H]2[C@@H](CO)[C@@H]1C(=O)N[C@H](C)c1ccccc1	nt	10	nt	nt	nt	nt
C[C@@H]1CC=C[C@H]2[C@H]1C(=O)N(Cc1ccccc1)[C@H]2c1ccc(/C=C/c2ccccc2)cc1F	-1	-4	-5	nt	-4	29*
CCCC#Cc1ccc([C@H]2[C@@H](CO)N3CCCCN(CC4CC4)C[C@H]23)cc1	4	53*	nt	nt	-22[16.7 µM]	nt
Cc1ccc(NC(=O)c2ccc3c(c2)OCCO3)cc1S(=O)(=O)Nc1cccc(Cl)c1	-2	-31	-6	-5	-3	37*
CC(C)NC(=O)N(C)C[C@H]1Oc2ccc(NC(=O)Nc3ccc(F)cc3)cc2CC(=O)N([C@@H](C)CO)C[C@@H]1C	10	8	nt	nt	4[16.7 µM]	nt
O=C(Nc1ccc(Cl)cc1)N1CCN(c2ccc3nnc(-c4ccc(F)cc4)n3n2)CC1	0	nt	100*	0	0	1
CCOC(=O)[C@]12CCCC=C1N(CCC1=CCCCC1)C(=O)[C@H](CC(=O)NCC13CC4CC(CC(C4)C1)C3)C2	nt	-9	nt	nt	nt	22*
COc1cc2c(C(=O)N3CCN(C)CC3)c(C)oc2cc1Br	-6	nt	0	5	-14	0
CCn1c2ccccc2c2cc(NC(=O)c3cc(OC)c(OC)c(OC)c3)ccc21	5	-8	27*	-4	69	-14
COc1ccc(CN2CC[C@H]3C=CC[C@@H](C(=O)NCCc4ccccc4)[C@H]3C2=O)cc1OC	-13	-7	-3	nt	-6	24*
C[C@@H]1CN([C@H](C)CO)C(=O)c2cc(-c3ccccc3)cnc2O[C@@H]1CN(C)CC1CC1	2	16	nt	nt	1[16.7 µM]	nt
O=C1CCCN1CCc1cccc2ccccc12	7	-14	2	nt	-2	23*
C=CCN1C(=O)N(CC=C)c2cccc3cccc1c23	0	-13	1	-24	10	3
SMILES	RAD54 branch	RAD52 inh	N-glyco inh	FID counter	miR-122 sensor	NRP1-CendR mod
CCN(CC)CCSc1nc2ccccc2n1Cc1ccccc1	-15	-1	-2	17	2	4
O=C(C1CCCO1)N1CCc2ccccc21 (configuration not stated)	3	nt	nt	-6	1	56*
COc1ccc(NC(=O)Nc2ccc3c(c2)CC(=O)N([C@@H](C)CO)C[C@@H](C)[C@@H](CN(C)C(=O)NC(C)C)O3)cc1	11	19	nt	nt	101*[16.7 µM]	nt
Cc1ccc2cc(CN(CCCN(C)C)C(=O)NCc3ccccc3)c(=O)[nH]c2c1C	7	nt	25	19	-12	38*
CC=Cc1ccc2n(c1=O)C[C@@H]1[C@@H](CO)[C@H](C(=O)NCc3ccc4c(c3)OCO4)[C@H]2N1C(=O)COC (mixture of isomers)	-8	1	nt	nt	nt	nt
C/C(=N/NS(=O)(=O)c1ccc(F)cc1)c1ccc(NC(=O)c2ccc(C)o2)cc1	-6	nt	2	6	132*	-7
Nn1c(SCc2ccccc2)nc2c(cnn2-c2ccccc2)c1=O	nt	-15	-7	-3	nt	22*
Cc1ccc(C(C)C)cc1S(=O)(=O)NCc1ccccn1	-7	-11	1	-23	283*	-6
O=C(C[C@H]1CC[C@H](NC(=O)C2CCOCC2)[C@H](CO)O1)Nc1nccs1	-10	-3	nt	nt	nt	nt
CCNC(=O)C1(C)CCCN(Cc2ccccc2-c2ccccc2)C1 (configuration not stated)	-15	-20	0	nt	3	23*
CCc1ccc(C(O)c2ncc(-c3ccccc3F)[nH]2)cc1 (configuration not stated)	12	-4	-2	nt	nt	-8
O=C(Cc1ccc(Br)cc1)N1CCN(c2ccc(F)cc2)CC1	1	nt	-1	-26	1	23*
O=C(C=Cc1ccccc1O)c1ccccc1O	1	4	33*	nt	nt	-6
CCn1c(SCC(=O)Nc2ccc(C(C)=O)cc2)nc2c([nH]c3ccccc32)c1=O	3	-10	92*	-25	6	9
CO[C@H]1CN(C)C(=O)c2ccc(NC(=O)Nc3cccc(F)c3)cc2OC[C@H](C)NC[C@H]1C	4	0	nt	nt	nt	nt
O=C(C(=O)N(Cc1ccccc1)Cc1ccccc1)c1c(-c2ccccc2)[nH]c2ccccc12	2	-2	-6	nt	100*	-2
CN(C)CC(=O)Nc1ccc2c(c1)[C@@H]1C[C@H](CC(=O)NCCN3CCCCC3)O[C@H](CO)[C@@H]1O2	9	-10	nt	nt	5[16.7 µM]	nt
